Test systems include NCI-H23 lung; NCI-H322M lung; HOP-62 NSCLC; NCI-H460 lung; HOP-92 NSCLC; NCI-H522 lung; A549/ATCC NSCLC; 786-0 renal; COLO 205 colon; DU-145 prostate; K-562 leukemia; MALME-3M melanoma; MDA-MB-231 breast; RXF 393 renal; SF-268 CNS; SF-295 CNS; SF-539 CNS; UACC-257 melanoma; M14 melanoma.
Assay in all cases: NCI-60 one-dose screen, 48 h (100 = growth as untreated, 0 = no growth, -100 = all killed)
Common to all, as to conditions: 10 µM unless noted

Results on eight compounds are retold here after PubChem BioAssay (NCI).

Compounds without any hit were thinned out: in the full panel of roughly 83,000, 20% have a hit.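 Plates (96-well) were seeded with cells, treated with compound at one concentration, and incubated for 48 hours before percent growth was determined.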 Values without a mark were called inactive. Calls of active or inactive are those of the source. How the source made its calls: active means growth percent below 10; inactive means the rest.

Regarding `Nc1nccc2c1ccn2-c1cccc(NC(=O)c2ccc(N3CCOCC3)c(C(F)(F)F)c2)c1`, the growth with NCI-H23 lung was 16.4%; in the assay on NCI-H322M lung, 35.3%; in the assay with HOP-62 NSCLC, 24.1%; in the assay on NCI-H460 lung it was 1.28% (active); in the assay on HOP-92 NSCLC it was -6.29% (active); in the assay on NCI-H522 lung it was -43% (active). For the same compound, the growth in the assay with A549/ATCC NSCLC was 10.8%; in the assay with 786-0 renal it was -38.9% (active); in the assay on COLO 205 colon, -38.6% (active); in the assay on DU-145 prostate, -0.195% (active); in the assay on K-562 leukemia, 9.79% (active); in the assay on MALME-3M melanoma, 39.8%. For the same compound, the growth with MDA-MB-231 breast was 6.1% (active); with RXF 393 renal, -75.9% (active); in the assay with SF-268 CNS, 21.8%; in the assay with SF-295 CNS, -30.9% (active); in the assay with SF-539 CNS, 3.23% (active); with UACC-257 melanoma, 59.2%. The growth in the assay on M14 melanoma is 16%.

Turning to `C=C1C(=O)O[C@H]2[C@H]1CC/C(COC(=O)CCCC(=O)OC/C1=C/CC[C@@]3(C)O[C@H]3[C@H]3OC(=O)C(=C)[C@@H]3CC1)=C\CC[C@@]1(C)O[C@@H]21`, the growth is 29.2% with NCI-H23 lung; 90% in the assay with NCI-H322M lung; 79.6% in the assay on HOP-62 NSCLC; 64.5% in the assay on NCI-H460 lung; -43% (active) in the assay on HOP-92 NSCLC; -80.3% (active) in the assay on NCI-H522 lung. Besides, the growth in the assay on A549/ATCC NSCLC was 73.5%; in the assay with 786-0 renal, -34.1% (active); in the assay on COLO 205 colon it was -44.9% (active); with DU-145 prostate, 20.8%; in the assay with K-562 leukemia it was 7.38% (active); in the assay with MALME-3M melanoma, -8.44% (active). Moreover, the growth with MDA-MB-231 breast was 2.73% (active); in the assay with RXF 393 renal, -74.2% (active); with SF-268 CNS, 44.2%; in the assay with SF-295 CNS it was 78.3%; in the assay with SF-539 CNS, 0.465% (active); in the assay with UACC-257 melanoma, -39.9% (active). The growth in the assay with M14 melanoma is -33.1% (active).

In the case of `COC(=O)c1oc2c(C(=O)/C=C/c3ccc(OC)cc3)c(OCCN3CCOCC3)ccc2c1C`, the growth was 18.7% with NCI-H23 lung; 0.995% (active) with NCI-H322M lung; -6.52% (active) with HOP-62 NSCLC; -20.9% (active) in the assay on NCI-H460 lung; -44.8% (active) in the assay with HOP-92 NSCLC; -20% (active) in the assay on NCI-H522 lung. In addition, the growth in the assay with A549/ATCC NSCLC is 2.83% (active); in the assay on 786-0 renal, -6.7% (active); in the assay on COLO 205 colon, -20.9% (active); in the assay with DU-145 prostate, 1.8% (active); in the assay on K-562 leukemia it was -37.3% (active); in the assay with MALME-3M melanoma, -14.1% (active). Also, the growth with MDA-MB-231 breast was 3.21% (active); in the assay with RXF 393 renal, -64.4% (active); with SF-268 CNS it was 11.5%; in the assay on SF-295 CNS it was 18.3%; in the assay with SF-539 CNS, -34% (active); in the assay with UACC-257 melanoma, 55.5%. Further, the growth in the assay on M14 melanoma is 11.5%.

Consider `Cc1ccc(Cn2cc(COc3ccc4c5ccnc(C)c5n(CCCc5ccccc5)c4c3)nn2)cc1`, for which the growth was 84.3% with NCI-H23 lung; 90.6% with NCI-H322M lung; 87.1% with HOP-62 NSCLC; 103% with NCI-H460 lung; 68.6% in the assay with HOP-92 NSCLC; 66.4% in the assay on NCI-H522 lung. In addition, the growth in the assay on A549/ATCC NSCLC is 94.2%; with 786-0 renal, 85.9%; in the assay on COLO 205 colon, 92.2%; with DU-145 prostate, 103%; with K-562 leukemia, 62.3%; in the assay with MALME-3M melanoma, 87.9%. Moreover, the growth was 75.8% in the assay on MDA-MB-231 breast; 114% in the assay on RXF 393 renal; 95.9% in the assay with SF-268 CNS; 87.7% with SF-295 CNS; 89.9% with SF-539 CNS; 109% with UACC-257 melanoma. Further, the growth with M14 melanoma is 86.2%.

For `C#C[C@H](O)/C=C/CCCCCCC#C[C@H](O)CC[C@@H](O)C#CCCCCCC/C=C/[C@@H](O)C#C`, the growth in the assay on NCI-H23 lung was 51%; in the assay with NCI-H322M lung it was 96.3%; in the assay with HOP-62 NSCLC, 85.3%; with NCI-H460 lung, 97.4%; in the assay on HOP-92 NSCLC it was 11.9%; in the assay on NCI-H522 lung it was -72.7% (active). Moreover, the growth in the assay with A549/ATCC NSCLC was 91.1%; with 786-0 renal, 64.6%; in the assay with COLO 205 colon, 79.8%; with DU-145 prostate, 95.7%; in the assay on K-562 leukemia, 11.7%; in the assay with MALME-3M melanoma it was -32.9% (active). Moreover, the growth is 63.1% in the assay with MDA-MB-231 breast; 104% in the assay with RXF 393 renal; 85.1% with SF-268 CNS; 87.4% in the assay on SF-295 CNS; 75.9% in the assay on SF-539 CNS; 101% in the assay with UACC-257 melanoma. For the same compound, the growth in the assay with M14 melanoma was 93.1%.

Regarding `CC[C@H]1[C@@H]2C=C[C@@H]3[C@H]4C/C=C\C(=O)NCCC[C@@H]5NC(=O)/C(=C(O)/C=C/[C@@H]4C[C@@H]3[C@H]2C[C@H]1C)C5=O`, the growth with NCI-H23 lung was 51%; in the assay on NCI-H322M lung it was 35.7%; with HOP-62 NSCLC, -49.9% (active); in the assay on NCI-H460 lung, -51.2% (active); in the assay on HOP-92 NSCLC, -20.4% (active); with NCI-H522 lung, 67.7%. The growth in the assay on A549/ATCC NSCLC is 36.8%; with 786-0 renal, -80.9% (active); in the assay on COLO 205 colon it was 66%; in the assay with DU-145 prostate it was -94% (active); with MALME-3M melanoma, -6.22% (active); in the assay on MDA-MB-231 breast it was -2.91% (active). Further, the growth was -86.1% (active) with RXF 393 renal; -55.5% (active) in the assay on SF-268 CNS; -53.2% (active) in the assay on SF-295 CNS; -20.8% (active) with SF-539 CNS; 23.4% with UACC-257 melanoma; -10.9% (active) in the assay with M14 melanoma.

For the compound `Cc1cc(SCc2ccc(Cl)cc2Cl)nc(SCc2ccc(Cl)cc2Cl)n1`, the growth in the assay on NCI-H23 lung is 98.2%; with NCI-H322M lung it was 96.5%; in the assay with HOP-62 NSCLC it was 108%; in the assay with NCI-H460 lung, 104%; in the assay with HOP-92 NSCLC, 112%; in the assay on NCI-H522 lung, 89.1%. The growth with A549/ATCC NSCLC is 96.6%; in the assay with 786-0 renal, 103%; with COLO 205 colon, 113%; in the assay on DU-145 prostate it was 105%; in the assay on K-562 leukemia, 110%; in the assay with MALME-3M melanoma it was 88.9%. In addition, the growth in the assay on MDA-MB-231 breast is 101%; with RXF 393 renal, 108%; with SF-268 CNS, 102%; in the assay with SF-295 CNS, 95.8%; in the assay on SF-539 CNS, 98%; in the assay with UACC-257 melanoma, 98.8%. In the assay with M14 melanoma, the growth is 97.5%.

With `Nn1c(SCC(=O)Nc2cc(Cl)c(Cl)cc2Cl)nnc1-c1cc(F)c(Cl)cc1Cl`, the growth in the assay on NCI-H23 lung is 103%; with NCI-H322M lung, 105%; with HOP-62 NSCLC it was 91.3%; in the assay on NCI-H460 lung, 110%; with HOP-92 NSCLC, 75.8%; in the assay on NCI-H522 lung, 90.9%. In addition, the growth in the assay on A549/ATCC NSCLC is 106%; with 786-0 renal it was 98.4%; with COLO 205 colon, 106%; in the assay with DU-145 prostate, 113%; in the assay on K-562 leukemia it was 90.2%; in the assay on MALME-3M melanoma, 121%. The growth in the assay on MDA-MB-231 breast is 127%; in the assay on RXF 393 renal, 151%; in the assay with SF-268 CNS, 110%; in the assay on SF-295 CNS it was 109%; in the assay with SF-539 CNS it was 108%; in the assay with UACC-257 melanoma, 108%. Besides, the growth in the assay on M14 melanoma was 96.7%.
